# Assay results published in PubChem BioAssay (Tox21).
# Records with an inconclusive call do not appear. Entries that show only a call come without a potency. A number with no mark means an inactive call. The source made the active and inactive calls. Calls follow the shape of the full dose curve.
# Assay: qHTS assay to identify small molecule agonists of H2AX - cell viability counter screen (AID 1224847); also: top concentration of the series differs between compounds; nearly all actives have a fitted effect of over 30% in size
# Settings: CHO-K1 viability, CellTiter-Glo luminescence, 3 h; series mostly up to 154 µM
# Text: National Center for Advancing Translational Sciences [NCATS]
# NIH Chemical Genomics Center [NCGC]
# U.S. Environmental Protection Agency [EPA]
# National Institutes of Environmental Health Sciences [NIEHS]
# National Toxicology Program [NTP]
# U.S. Food and Drug Administration [FDA]
# HTRF phospho-H2AX (Ser139) assay (Cisbio Bioassays, US) enables the quantitative detection of the histone variant H2AX when phosphorylated on serine 139. When double-stranded DNA breaks, either by ionizing radiation or endogenous physiological processes, H2AX becomes phosphorylated at Ser139. This phospho-Ser139 serves as a sensitive biomarker for the detection of such breaks, localizing the site of DNA repair. So, HTRF phospho-H2AX Ser139 is a pertinent assay to study genome stability, the cell cycle, DNA repair, and it serves as a biomarker for cancer, and to understand aging. Wild type CHO-K1 cells were used to identify the inducers of Phospho-H2AX Ser 139 from the Tox21 compound collections. Also cytotoxicity of the Tox21 10K compound library against the CHO-K1 cell line was tested by measuring the cell viability using CellTiter-Glo assay (Promega, Madison, WI).
# Tox21 Assay Protocol Summary:
# The CHO-K1 cells suspended in culture medium containing 10% FBS were dispensed at 1000 cells/ 3 ul/well in 1536-well white wall/solid bottom plates (Greiner Bio-One North America, NC) using a Multidrop Combi (Thermo Fisher Scientific Inc., Waltham, MA). After the assay plates were incubated at 37C overnight, 23 nl of compounds at 15 concentrations (from 5-48 columns) or positive control (from 1 to 4 columns) were transferred to the assay plates using a Pintool station (Wako, San Diego, CA) into each well resulting in a final DMSO concentration of 0.76%. After 3hr incubation at 37C, 3 uL/well CellTiter-Glo luminescent cell viability reagent (Promega Corporation, Madison, WI) was added using a Flying Reagent Dispenser (FRD) (Aurora Discovery, CA). After incubation at room temperature for 30 min, the luminescence intensity was read using a ViewLux plate reader (PerkinElmer, Waltham, MA).
Compound,Potency,"activity change, negative = cytotoxicity"
CCC(=O)OC(C)(C)C1CC=C(C)CC1 (stereo not given),inactive,–
O=C(c1ccc(O)cc1)c1ccc(O)cc1,inactive,–
C=CC[N+]1([C@H]2C[C@H]3[C@@H]4CC[C@H]5C[C@H](OC(C)=O)[C@@H](N6CCCCC6)C[C@]5(C)[C@H]4CC[C@]3(C)[C@H]2OC(=O)CC)CCCCC1,inactive,–
c1ccc(CNCc2ccccc2)cc1,inactive,–
NCc1ccccc1,inactive,–
O=C(C(=O)c1ccc(Br)cc1)c1ccc(Br)cc1,–,0.693% [at 31.6 µM]
Cn1c(NCCN(CCO)CCCc2ccc([N+](=O)[O-])cc2)cc(=O)n(C)c1=O,inactive,–
Cc1ncsc1CCO,inactive,–
CCN1CCC[C@H]1CNC(=O)c1c(OC)ccc(Br)c1OC,inactive,–
Cc1ccc(C(=O)C(C)CN2CCCCC2)cc1 (stereo not given),inactive,–
CCCCOc1cc(C(=O)OCCN(CC)CC)ccc1N,inactive,–
CCCCCCCCCCCCCCCBr,inactive,–
C=C(C)C(=O)OCCN(C)C,inactive,–
O=C(O)Cn1c(C(=O)Nc2nc(-c3ccccc3Cl)cs2)cc2ccccc21,inactive,–
Cc1ccccn1,inactive,–
CC(C)NCC(O)COc1ccc(CC(N)=O)cc1 (stereo not given),inactive,–
CCCCOC(=O)/C=C\C(=O)OCCCC,inactive,–
SC1CCCC1,inactive,–
Cc1nc2ccccc2n1Cc1ccc(Cl)cc1,inactive,–
O=c1c2ccccc2nnn1CCl,inactive,–

Compound,Potency,"activity change, negative = cytotoxicity"
Nc1ccc(C(=O)N2CC3CC(CN(Cc4ccccc4)C3)C2)cc1,inactive,–
CCCCCCCCCCCCCCCC(=O)OC/C=C(C)/C=C/C=C(C)/C=C/C1=C(C)CCCC1(C)C,inactive,–
O=C1CCCCCO1,inactive,–
CCCc1ccccc1,inactive,–
CCCCOC(O)CC (stereo not given),inactive,–
NCCCOCCOCCOCCCN,inactive,–
Cc1ccc(C)o1,inactive,–
CC(=O)/C(C)=C/C1C(C)=CCCC1(C)C (stereo not given),inactive,–
CCN(CC)CCOC(=O)C1(c2ccccc2)CCCC1,inactive,–
CCCC(=O)OCC,inactive,–
O=C(O)/C=C/c1cnc[nH]1,inactive,–
CC1=CC(=O)/C(=C(/C)O)C(=O)O1,inactive,–
O=C(O)C1CCC(C(=O)O)CC1 (stereo not given),inactive,–
N#CCc1cccc(C(F)(F)F)c1,inactive,–
CCCCCCCCN(C)C,inactive,–
Oc1ccc(C(O)CNCCCCCCNCC(O)c2ccc(O)c(O)c2)cc1O (stereo not given),inactive,–
CCC(C)N(C)C(=O)c1cc2ccccc2c(-c2ccccc2Cl)n1 (stereo not given),inactive,–
CC(C)CCCCCCOC(=O)c1ccc(C(=O)OCCCCCCC(C)C)c(C(=O)OCCCCCCC(C)C)c1,inactive,–
CC(=O)OC/C=C/c1ccccc1,inactive,–
O=C(NS(=O)(=O)/C=C/c1cccs1)c1ccc(F)cc1Br,inactive,–
